system: RARb homodimer (NR concentration 270 nM); test: PBM binding z-score (relative to random genomic background probes); higher = stronger binding; sequences stand for … in GC…GCGATTGACAGCGTAGAATGAAGG
How it was run: (§1)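 Antibodies against each partner of ligand-free nuclear receptor dimers (one per run) detected binding on custom Agilent 4×180K protein-binding microarrays after 1 h incubation. The double-stranded probes had 34-nt variable regions carrying direct-repeat seeds, single-nucleotide variants, half-site ablations and random human genomic background sequences. Binding z-scores, from regression-normalized fluorescence, use the random background probes as reference.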

| Sequence | PBM binding z-score |
| --- | --- |
| ACATGTAGGTTATCGGGTCATTCAGTTTGCGCAT | 3.23 |
| CCTACTGAGCCATCAGGTCATTGATATCAACGTT | 2.7 |
| GCTATTAGTTGAAAGGGCCACCGAATGATTCTCG | 1.19 |
| TCTATTTGTTGAAGGGCAACCGACGAGTCCGTTT | 1.57 |
| TGAATGAGGTCATAAGATCAGGGAACGTTGCAAA | 3.34 |
| ATCTCTTGGTAAAGATAGTTCAGTGAATGCAAAT | 1.23 |
| ATCTCTAGGTAGCAAGTTCAGTGAAAGAGAGGAC | 1.48 |
| ATCTCTAGGTAAAAGTCCAGTGAATCCCGAGGAT | -0.174 |
| AGTCAAAGTTCATCTAGGAAACGTAAGATATGCT | 3.89 |
| CCGAGCAGGTTATGGGGCATTCAGGCAACGGTGA | 1.03 |
| CCGACTGGGGCATAAGGTTACCCTAAGCCAGCCC | 1.42 |
| CCTTACAGGTCACTCCAGGTTATAGCATCGGAGT | 3.76 |
| CGAAATAGGTCAAGGACAGTGAATCTCCGCACGC | 3.69 |
| AGAACGAGGCCACGCTGAGTTGATAGCAGAGTAG | 0.176 |
| CCTGCTAGGTCAATGGTAAGCTAAAGCAGCTCGC | 2.43 |
| AGAATAAGGTTATACGTAGATCAGGGAAGAAAGT | 0.925 |
| TCTATTAGTTGAAGGGCAACCGCCGAGTCCGTTT | 1.41 |
| ATATCTAGGTAACCAAGTTCAGTGAATGCCGAAC | 1.55 |
| CAGCCTAGGTCAGGTCCAGTATAGGAGGAACGTT | 1.98 |
| TCGAGTAGGTTACCAATGGGGCATTAAGCTTTCT | 0.561 |

| Sequence | PBM binding z-score |
| --- | --- |
| TCTTGTAGATCAACAGGAGGCTAAGAAAGATCGA | -0.642 |
| TTAGCAAGGTGAGCTGAGGTCGTTGATCCAACTC | 1.52 |
| TTTAGCAGGCCAGAGGGTCACTCAAGAGGTACGG | 2.65 |
| AGAACGAGGTTAAGATCAGGGAAACAGAATACAT | 1.12 |
| ATCTCTATGTAAGACTCAGTTCAGTGAAGAACGC | 0.277 |
| CAAACTAGATCACGAAAGGTCAAAGTCGAATGAC | 4.84 |
| ATCTCTTGGTAACCAAGTTCAGTGAATGCCGAAC | 1.4 |
| TCTAGCAGGCCGGAGGGTCACTCAAGAGGTACGG | 2.33 |
| CTACCAAGGTGAACAAGGTCGTTGATTACTATTC | 2.1 |
| CAAACTAGGTCAAGAGTTCAAAGTCCGCTTCCCG | 4.97 |
| GATACATGGTCAAGGCCAGAGTACGCGTATTGAT | 0.856 |
| AGTCAAAGTTCATCTATGTAACGTAAGATATGCT | 3.77 |
| TTACCAGGGTGAGCTGAGGTCGTTGATCCAACTC | 1.24 |
| ACTAGCAGGCCATGGGTCACTCAAGATTAGTCCG | 2.1 |
| CCTACTGGGCCACGAAAGGTTATTGATTCAGTGA | 1.98 |
| CCAGATAGGTGAGAAGGTAACTCAGCCTCGATTA | 0.492 |
| CCTAGCAGGCCAGGGTCAATCAAGCATTTCGCTT | 2.92 |
| GCTGCTAGGTCAATTGATGGTCAGCTAAAGCTCG | 2.95 |
| ACTAGCAGGCCAAGGGGCACTCAAGATTAGTCCG | 0.873 |
| GCGCGGAGGACAAGGTCAGAGCTTTGTCCGTAGA | 2.99 |

system: RARg:RXRa (NR concentration 270 nM, RXRa partner concentration 90 nM); test: as above
How it was run: as §1

| Sequence | PBM binding z-score |
| --- | --- |
| ACATGTAGGTTATCGGGTCATTCAGTTTGCGCAT | 3.35 |
| CCTACTGAGCCATCAGGTCATTGATATCAACGTT | 1.5 |
| GCTATTAGTTGAAAGGGCCACCGAATGATTCTCG | 0.331 |
| TCTATTTGTTGAAGGGCAACCGACGAGTCCGTTT | 0.705 |
| TGAATGAGGTCATAAGATCAGGGAACGTTGCAAA | 5.65 |
| ATCTCTTGGTAAAGATAGTTCAGTGAATGCAAAT | 0.592 |
| ATCTCTAGGTAGCAAGTTCAGTGAAAGAGAGGAC | 0.743 |
| ATCTCTAGGTAAAAGTCCAGTGAATCCCGAGGAT | 0.275 |
| AGTCAAAGTTCATCTAGGAAACGTAAGATATGCT | 5.45 |
| CCGAGCAGGTTATGGGGCATTCAGGCAACGGTGA | 0.387 |
| CCGACTGGGGCATAAGGTTACCCTAAGCCAGCCC | 1.27 |
| CCTTACAGGTCACTCCAGGTTATAGCATCGGAGT | 4.74 |
| CGAAATAGGTCAAGGACAGTGAATCTCCGCACGC | 5.2 |
| AGAACGAGGCCACGCTGAGTTGATAGCAGAGTAG | 0.764 |
| CCTGCTAGGTCAATGGTAAGCTAAAGCAGCTCGC | 3.52 |
| AGAATAAGGTTATACGTAGATCAGGGAAGAAAGT | 1.78 |
| TCTATTAGTTGAAGGGCAACCGCCGAGTCCGTTT | 0.448 |
| ATATCTAGGTAACCAAGTTCAGTGAATGCCGAAC | 0.963 |
| CAGCCTAGGTCAGGTCCAGTATAGGAGGAACGTT | 2.25 |
| TCGAGTAGGTTACCAATGGGGCATTAAGCTTTCT | 0.966 |

| Sequence | PBM binding z-score |
| --- | --- |
| TCTTGTAGATCAACAGGAGGCTAAGAAAGATCGA | 0.0636 |
| TTAGCAAGGTGAGCTGAGGTCGTTGATCCAACTC | 1.03 |
| TTTAGCAGGCCAGAGGGTCACTCAAGAGGTACGG | 2.51 |
| AGAACGAGGTTAAGATCAGGGAAACAGAATACAT | 2.15 |
| ATCTCTATGTAAGACTCAGTTCAGTGAAGAACGC | -0.035 |
| CAAACTAGATCACGAAAGGTCAAAGTCGAATGAC | 5.87 |
| ATCTCTTGGTAACCAAGTTCAGTGAATGCCGAAC | 0.23 |
| TCTAGCAGGCCGGAGGGTCACTCAAGAGGTACGG | 2.01 |
| CTACCAAGGTGAACAAGGTCGTTGATTACTATTC | 1.73 |
| CAAACTAGGTCAAGAGTTCAAAGTCCGCTTCCCG | 7.16 |
| GATACATGGTCAAGGCCAGAGTACGCGTATTGAT | 0.785 |
| AGTCAAAGTTCATCTATGTAACGTAAGATATGCT | 5.2 |
| TTACCAGGGTGAGCTGAGGTCGTTGATCCAACTC | 1.08 |
| ACTAGCAGGCCATGGGTCACTCAAGATTAGTCCG | 1.88 |
| CCTACTGGGCCACGAAAGGTTATTGATTCAGTGA | 1.1 |
| CCAGATAGGTGAGAAGGTAACTCAGCCTCGATTA | 0.647 |
| CCTAGCAGGCCAGGGTCAATCAAGCATTTCGCTT | 3.32 |
| GCTGCTAGGTCAATTGATGGTCAGCTAAAGCTCG | 4.28 |
| ACTAGCAGGCCAAGGGGCACTCAAGATTAGTCCG | 0.423 |
| GCGCGGAGGACAAGGTCAGAGCTTTGTCCGTAGA | 3.09 |
